The list is not random: actives were taken first. Their share in the collection is about 13%.
miR-21 act – qHTS Assay for Modulators of miRNAs and/orActivators of miR-21; HeLa miR-21 FLuc reporter, luciferase, 48 h; Potency, µM (doses to about 38.3 µM), for the others: at the top dose activity change, positive = activation, usual class: activators; 340,000 tested, under 10 active; AID 2288, 2010;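 note: % of control where 0% means no effect; miR-21 action dims this reporter so a rising signal means less miR-21 action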
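Compounds were titrated across several concentrations (up to approximately 40 uM) and incubated 48 hours with HeLa miR-21-FLuc reporter cells (miR-21 target sequence downstream of FLuc, endogenous miR-21). Readout was firefly luciferase luminescence after lytic detection reagent.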
KDM4E inh – qHTS Assay for Inhibitors of Human Jumonji Domain Containing 2E (JMJD2E); JMJD2E catalytic domain, FDH-coupled NADH fluorescence (FDH is formaldehyde dehydrogenase); Potency, µM (titrated, usually from 57.1 µM), without a hit: top-dose activity change, negative = inhibition, usual class: inhibitors; 1.6% of 230,000 active; Lysine-specific demethylase 4E (Homo sapiens), B2RXH2; active = well fitted inhibition curve with a large enough effect, not every such curve was filed as active; inconclusive = small, poorly fitted or top-dose-only effect, or another doubt; inactive = no such curve, though single readings can be large or run the other way;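 note: potency is the fitted concentration of half-maximal effect; 0% = wells with enzyme and -100% = buffer wells without enzyme; nearly all actives have a fitted effect of over 50% in size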
Target sequence (B2RXH2 1-337 limits assumed): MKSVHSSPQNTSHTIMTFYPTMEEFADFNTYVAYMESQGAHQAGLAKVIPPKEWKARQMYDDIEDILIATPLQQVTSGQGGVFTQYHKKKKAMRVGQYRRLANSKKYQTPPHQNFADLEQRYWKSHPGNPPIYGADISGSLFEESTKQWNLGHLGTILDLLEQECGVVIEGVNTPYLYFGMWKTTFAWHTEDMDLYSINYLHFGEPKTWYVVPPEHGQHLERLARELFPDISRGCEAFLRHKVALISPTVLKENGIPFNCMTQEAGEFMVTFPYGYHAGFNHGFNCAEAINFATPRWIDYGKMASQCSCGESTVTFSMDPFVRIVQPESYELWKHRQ
Lamin A splicing – qHTS Assay for Modulators of Lamin A Splicing. HeLa LMNA splicing GFP/RFP minigene ratio, 48 h. Potency, µM (highest dose often 46.1 µM), without a hit: at the top dose ratio change, negative = inhibition, hits mostly inhibitors. 0.01% of 200,000 active; active = well fitted inhibition curve with a large enough effect in the signal ratio, with a control signal flat, not every such curve was filed as active; inconclusive = small, poorly fitted or top-dose-only effect, or effect the other way, or a change in a side signal; the % refers to the signal ratio; note: potency is the fitted concentration of half-maximal effect; % is set by controls: 0 for no effect and ±100 for the full control effect
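Read-out is the ratio of GFP to DsRed2 object intensity, acquired by 488 nm laser-scanning cytometry on HeLa lamin A-EGFP minigene reporter cells. Compound incubation 48 hrs at 37 °C in Opti-MEM with 2% FBS; DMSO 0.5% final.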
G9a block – qHTS Assay for Inhibitors of Histone Lysine Methyltransferase G9a; Histone-lysine N-methyltransferase EHMT2 (Homo sapiens), Q96KQ7; G9a H3K9 monomethylation, AlphaScreen, 2 h; Potency, µM (highest dose often 102 µM), without a hit: top-dose activity, negative = inhibition, actives largely listed as inhibitors; 8.8% of 350,000 active; AID 504332, 2011; note: potency is the fitted concentration of half-maximal effect; % is set by controls: 0 for no effect and ±100 for the full control effect; nearly all actives have a fitted effect of over 75% in size
Target sequence (Q96KQ7 913-1193 limits assumed): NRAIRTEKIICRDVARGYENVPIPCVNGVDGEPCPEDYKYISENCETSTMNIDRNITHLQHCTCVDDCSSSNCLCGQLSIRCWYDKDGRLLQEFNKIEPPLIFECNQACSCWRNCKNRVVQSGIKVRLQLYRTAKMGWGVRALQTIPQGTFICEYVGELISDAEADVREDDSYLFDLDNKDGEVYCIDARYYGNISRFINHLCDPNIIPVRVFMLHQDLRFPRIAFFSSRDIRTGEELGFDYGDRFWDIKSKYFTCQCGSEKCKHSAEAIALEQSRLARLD
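Using a bead-based AlphaScreen, monomethylated H3K9 product from 2 h room-temperature reactions (G9a 20 nM, peptide 500 nM, SAM 20 uM) was detected with 0.5 ug/mL rabbit anti-H3K9me1 antibody.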
Sfp inh – qHTS Assay for Inhibitors of Bacillus subtilis Sfp phosphopantetheinyl transferase (PPTase) | 4'-phosphopantetheinyl transferase ffp (Bacillus subtilis), Q9F4F7 | Biochemical Sfp PPTase activity, qHTS | Potency, µM, for the others: largest response in the series, negative = inhibition, actives largely listed as inhibitors | 3.5% of 310,000 active | AID 1490, 2009;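 note: the enzyme is Sfp with the accession as filed and its product quenches rhodamine fluorescence; potency is the fitted concentration of half-maximal effect; 0% = enzyme reaction without inhibitor and -100% = no enzyme wells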
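Sfp 15 nM + cpd, 15 min RT; start w/ rhodamine-CoA 5 uM, BHQ-2-YbbR 12.5 uM (final); 50 mM Hepes pH 7.6, 10 mM MgCl2, 0.01% NP-40, 0.01% BSA; read 525/598 nm at 0 and 30 min.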
ALDH1A1 block – qHTS Assay for Inhibitors of Aldehyde Dehydrogenase 1 (ALDH1A1). Aldehyde dehydrogenase 1A1 (Homo sapiens), P00352. 7.3% of 220,000 active. Potency, µM (top dose mostly 75.3 µM), for inactives: at the highest dose activity, negative = inhibition, actives largely listed as inhibitors. AID 1030, 2008. Purified ALDH1A1, NADH fluorescence, propionaldehyde substrate; active = well fitted inhibition curve with a large enough effect, not every such curve was filed as active; inconclusive = small, poorly fitted or top-dose-only effect, or another doubt; inactive = no such curve, though single readings can be large or run the other way;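 note: potency is the fitted concentration of half-maximal effect; plate controls were no enzyme wells and a reference inhibitor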
* marks the source's active call; other numbers are inactive results; ? = inconclusive; . = not tested or not shown; ! = a repeat was not active; [ ] = another dose, or the depositor's remark. Unless noted, calls come from the whole dose curve; as a rule, active = well fitted curve in the direction sought with a large enough effect; inconclusive = small, poorly fitted or top-dose-only effect, or another doubt; inactive = no such curve, though single readings can be large; an effect the other way counts as inactive or inconclusive.

SMILES	miR-21 act	KDM4E inh	Lamin A splicing	G9a block	Sfp inh	ALDH1A1 block
COc1cc([N+](=O)[O-])cc(/C=N/NC(=O)C(C)Nc2cccc(C)c2)c1O (stereo not given)	0.3%	3.16µM*	?	-25.3%[59 µM]	4.5%	-1.4%
COc1ccc(C[C@@H]2CN3C(=NC[C@@H]3C)N2C[C@H](C)NC(=O)CCC2CCCCC2)cc1	-1.9%	7.4%	.	?	50.1µM*	7.08µM*
COc1ccc2nc(C)c(C(=O)OCCN(C)C)cc2c1	-3.3%	?	-4.4%	50.1µM*	0.1%	?
O=C1[C@@H]2[C@H](C(=O)N1O)[C@H]1C=C[C@@H]2C1	-1.4%	-0.8%	14.3%	8.3%[12.7 µM]	12.4%	0.631µM*
O=C(COC(=O)c1ccc(O)cc1)Nc1ccc(N2CCCCC2)cc1	-9.9%	-10.8%	-5.4%	44.7µM*	7.3%	-8.6%
CCCOC(=O)N[C@@H]1C(=O)N2C(C(=O)OCCC)=C(C)CS[C@H]12	-0.1%	.	.	.	?	.
COc1ccc(S(=O)(=O)NCC2CCCO2)cc1NC(=O)c1ccccc1F (stereo not given)	6.1%	.	.	13.0%	-2.3%	.
CCOC(=O)OCC1OC(C#Cc2ccccc2)C=CC1OC(=O)OCC (stereo not given)	.	.	.	.	-2.3%	3.55µM*
CCN(C(=O)Cc1c(C(=O)O)n(CC)c2ccccc12)c1cccc(C(F)(F)F)c1	0.3%	.	.	19.5%[0.501 µM]	-5.4%	.
CCN1CCN(c2nc3c(S(=O)(=O)c4ccc(Br)cc4)nnn3c3ccsc23)CC1	-5.9%	.	.	9.8%[59 µM]	.	.
O=C(Nc1ccc(Cl)c(Cl)c1)Nc1nccs1	7.1%	-5.0%	.	?	56.2µM*	.
O=C(CNCCN1CCOCC1)Nc1ccccc1Sc1ccccc1	-12.1%	?	-6.2%	1.78µM*	56.2µM*	31.6µM*
CCc1nnc(NC(=O)CN2C(=O)/C(=C/c3cc(OC)c(OC)c(OC)c3)SC2=S)s1	0.1%	4.3%	0.4%	7.5%[59 µM]	50.1µM*	0.7%
Fc1ccc2c(c1)-c1c(cnc3cc(-c4ccc(Cl)cc4)nn13)CO2	-10.2%	.	.	1.3%[59 µM]	.	.
Cc1sc2ncnc(SCC(=O)NNC(=O)c3ccco3)c2c1C	-5.7%	-4.7%	?	-29.9%	-17.4%	-8.0%
O=[N+]([O-])c1cc(/C=N/n2c(-c3cccnc3)n[nH]c2=S)ccc1Cl	10.8%	2.3%	-12.1%	1.26µM*	?	2µM*
C1CCCNCC1	.	.	.	.	.	22.4µM*
CC(C)c1ccc(C(=O)NNC(=O)c2ccncc2)cc1	-10.1%	.	.	-8.5%	-5.1%	.
CCOC(=O)CNC(=O)N1[C@H](c2cccs2)[C@@H](C)C(=O)[C@@H](C)[C@@H]1c1cccs1	-5.9%	.	.	0.6%[59 µM]	.	.
CC(C)(C)n1nnnc1CN1CCC(NC(=O)NC2CCCCC2)CC1	0.4%	1.1%	-4.6%	-6.4%[12.7 µM]	16.3%	-11.3%
CC1=C(C(=O)Nc2ccc(C)cc2C)C(CC(C)C)n2nc(SCc3ccccc3C)nc2N1 (stereo not given)	4.2%	.	.	-1.4%[59 µM]	.	.
CC(C)CCCC(C)C1CCC2C3CC=C4CC(=O)CC[C@@]4(C)C3CC[C@@]12C (stereo not given in full)	.	-12.3%	12.8%	.	5.3%	-3.1%
Cc1nc2n(n1)C(c1ccccc1)C1=C(CC(c3ccco3)CC1=O)N2 (stereo not given)	0.9%	-0.6%	-16.8%	44.7µM*	-14.5%	?
Cc1cc(=O)n(CC(=O)N2CCN(c3ccc(F)cc3)CC2)c2c1c(C)nn2C	29.3%	.	?	0.7%[59 µM]	.	.
Fc1cccc(C2NC(=S)NC3=C2N2CCC3CC2)c1 (stereo not given)	6.7%	3.3%	4.3%	-17.4%	2.1%	?
SMILES	miR-21 act	KDM4E inh	Lamin A splicing	G9a block	Sfp inh	ALDH1A1 block
N#CCCn1c(=O)c(-c2ccc(F)cc2)nc2cnc(N3CCOCC3)nc21	.	.	2.6%	1.5%[0.501 µM]	17.3%	?
CC1CC(CCN)(c2ccccc2)C(C)CN1C (stereo not given)	-6.2%	12.2%	.	?	15.9%	.
Cc1cc2c(cc1C)-c1nnnn1C(C)(C)C2	-16.6%	-0.7%	17.1%	-1.0%[12.7 µM]	5.7%	7.08µM*
COc1ccc(F)cc1S(=O)(=O)Nc1cccc(-c2ccc(N3CCCCCC3)nn2)c1	-22.8%	.	-5.8%[46 µM]	-28.7%[59 µM]	.	.
C#CCOCCOCCOCCNc1nc(N2CCN(C(=O)Cn3cc(CCCCN)nn3)CC2)nc(N2CCN(C(=O)[C@H](C)n3cc(CCCN=C(N)N)nn3)CC2)n1	-2.3%	?	2.2%	28.2µM*	4.1%	21.8%
c1ccc(-c2nc(CSc3nnnn3-c3ccccc3)cs2)cc1	-24.5%	-24.0%	?	-3.7%	4.6%	14.1µM*
CC(C)c1ccc(/C=N/N2CCCCC2)cc1	-4.9%	?	?	10µM*	63.1µM*	?
COc1ccc(COCC(O)CN2CCC(CN3C(=O)c4cccc5cccc(c45)C3=O)CC2)cc1OC (stereo not given)	15.8%	?	?	79.4µM*	-4.7%	?
Cc1ccc(CSCC(=O)Nc2ccc(N3CCOCC3)cc2N2CCOCC2)cc1	.	.	.	28.2µM*	.	.
COc1cccc(C(=O)N2CCC(C(=O)NCc3ccco3)CC2)c1	2.5%	.	.	11.0%	-2.1%	.
COc1ccc(N2CCN(C(=O)CSc3nnc4c(C)cc5c(C)cc(C)cc5n34)CC2)cc1	18.3%	-15.6%	?	?	-17.3%	-3.3%
O=C(COc1cccc(F)c1)Nc1nc(-c2cccnc2)cs1	.	.	.	-37.8%[12.7 µM]	.	.
O=C(CN1CCOCC1)Nc1ccccc1Sc1ccccc1	2.3%	-7.6%	6.8%	17.0%[59 µM]	15.3%	-5.9%
CC1CCN(C2=C(NS(=O)(=O)c3ccccc3)C(=O)c3ccccc3C2=O)CC1	0.6%	?	.	3.98µM*	-1.3%	.
CCCS(=O)(=O)c1nc(S(=O)(=O)c2ccc(C)cc2)c(NCc2ccc3c(c2)OCO3)s1	-19.5%	-0.1%	?	39.8µM*	8.5%	3.4%
COc1ccc(C(C)C)cc1S(=O)(=O)N1CCN(C)CC1	-7.6%	3.6%	13.6%	?	1.7%	?
O=C(O)CC1Sc2nc3ccccc3n2C1=O (stereo not given)	-4.6%	-1.3%	-3.7%	44.7µM*	4.0%	-2.7%
Cn1cnc([N+](=O)[O-])c1Nc1ccc(O)cc1	-11.3%	-17.0%	0.8%	25.1µM*	?	25.1µM*
COc1ccc(C(=O)Nc2nc(-c3nnn(-c4ccc(F)cc4F)c3C)ns2)cc1	1.3%	.	.	4.6%[59 µM]	.	.
O=C(COc1cnc2ccccc2n1)NCCC1=CCCCC1	-17.2%	41.5%	8.2%	-36.6%[59 µM]	10.0%	11.2µM*
O=C(Nc1cccc(Cl)c1)c1cc(N=Nc2ccc([N+](=O)[O-])cc2Cl)ccc1O	-13.7%	-15.8%	?	2.82µM*	-24.2%	?

Screening data: PubChem BioAssay, National Center for Advancing Translational Sciences (NCATS)
